This passage reports PBM binding z-score results from the supplement of paper PMC6555819.

This assay relates to VDR:RXRa (NR concentration 270 nM, RXRa partner concentration 90 nM). As to the kind of experiment: PBM binding z-score (relative to random genomic background probes); higher = stronger binding; sequences stand for … in GC…GCGATTGACAGCGTAGAATGAAGG
The method, then:
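Protein-binding microarray (Agilent 4x180K custom design, double-stranded 60-nt probes: 5' GC cap, 34-nt variable region, 24-nt constant primer region; full probe sequence given). Purified or IVT nuclear receptor:RXRα heterodimers (3:1 NR:RXRα, mostly 270:90 nM) or homodimers were incubated for 1 h in PBS with 2% milk and no ligand, then detected with Alexa488 antibodies. Fluorescence from o1-orientation probes (~5 replicates averaged) was converted to z-scores against 500 random hg19 background probes. Variable regions are seed direct-repeat (DR0–DR5) sites, all their single-nucleotide variants and half-site ablations.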
Consider TCGAGTAGGTTACGGGGGCATTCACGGATGAAGA, for which the PBM binding z-score was 3.95.

TCTCGGAGGACACGAAAGGTCAGTGCTCGACATC: the PBM binding z-score came out at 2.92.

TTACCAAGGTGAAGGTCGTGGATCCCTCTGTAGA had a PBM binding z-score of 1.28.

The sequence CCTTACGGGTCACTGACAGCTTATAGCATTTGGA yielded a PBM binding z-score of 3.11.

GCTCGGAGGACAAGGTCACAGCTTTGTCCGTAGA yielded a PBM binding z-score of 3.47.

The sequence CGTCCAACGTCAGCAGGTCAGTGAAAGCGACGTG returned a PBM binding z-score of -0.198.

Sequence ATCGAAAGGTCGAGTTGAGTATAGAGAAAGGGAA displayed a PBM binding z-score of 3.04.

TCGAGTAGGTTACGGGGGCATTCGGGGATGAAGA came in with a PBM binding z-score of 4.16.

ATCTCTAGGTCAAAGTTCAGTGAATCCCGAGGAT: the PBM binding z-score amounted to 4.4.

Take CGAACTAGGTCACCAGGACAGTGTAGAGGTTGGA: the PBM binding z-score was found to be 2.17.

Turning to CGAACTAGGTCACCCGGACAGTGAAGAGGTTGGA, the PBM binding z-score amounted to 2.69.

Turning to ACTCGGAGGACAAAGGTAAGAGCTACGCCAGTGA, the PBM binding z-score was -0.371.

Take CCGAGTAGGTTACGAGTGGGCATTCAGTGCGAAT: the PBM binding z-score is -0.217.

CCTACTGGGCCGAGGTCATTGATCAGTCAAAGCA registered a PBM binding z-score of 4.12.

CCTACTGGGCCATCAGGTGATTGATATCAACGTT had a PBM binding z-score of -0.317.

With CGTCAAAGTTCTAGGTAACGTAACAGAAAGCAGC, the PBM binding z-score is 0.0814.

CGAACTAGGTCACCTGGACAGTGAAGAGGTTGGA yielded a PBM binding z-score of 2.34.

As to CTATGTAGGTTAAGGGGCTCATTCAGTTTGAAAG, the PBM binding z-score worked out at 0.993.

With TCGAGTAGGTTACGGGGGCATTAAGGGATGAAGA, the PBM binding z-score is 3.4.

The sequence CCGAGTAGGTTACGAGGGGGCACTCAGTGCGAAT showed a PBM binding z-score of 4.68.

Sequence CGTCAAAGTTCAAGGTTACGTAACAGAAAGCAGC showed a PBM binding z-score of 4.31.

The sequence GATACAGGGGCAAGGCCAGAGTACGCGTATTGAT yielded a PBM binding z-score of 0.153.

As to ATATGTAGGTTAGGGTCATTGAGAAAGTAGGGAA, the PBM binding z-score came to 4.27.

Take GATACAGAGTCAGCTAGAGGCCAGAGTATGGAAA: the PBM binding z-score was -0.601.

The sequence CGAACGAGGTCAGAACAGGACAGTGAAGGATGAT gave a PBM binding z-score of 3.67.

CGAACTAGGTCAATGGACAGTGAAAGGCGACGTA returned a PBM binding z-score of 0.802.

Take CTATGTAGGTTAAGGGGGTCCTTCAGTTTGAAAG: the PBM binding z-score was 3.98.

Consider TCGAGTAGGGTACGGGGGCATTCAGGGATGAAGA, for which the PBM binding z-score stood at 3.64.

In turn, ATCGAAAGGTCGAAGGTCAGTATACCCACCCGAA showed a PBM binding z-score of 4.35.

For the sequence CGTCGGAGGACAGAAGGTCAGAGCTGTCCGCTTT, the PBM binding z-score is 0.797.

In turn, CCGAGTAGGTTACGAGGGGGCATTGAGTGCGAAT came in with a PBM binding z-score of 6.16.

In turn, CGTCCAAGGTCAAGGTCACTGAAAGAGACTCGAA came in with a PBM binding z-score of 5.49.

Sequence CCTACTGGGCCATTCAGAGGTTATTGATCATATG had a PBM binding z-score of 0.462.

CAAACTAGGTCAAAGGACAGTGAAAGGCGACGTA yielded a PBM binding z-score of 1.53.

CCTAGTGGGCCAAAGGTCATTGATTCCAATGCTC: the PBM binding z-score came out at 4.68.

CTATGTAGGTTAAGGGGATCATTCAGTTTGAAAG displayed a PBM binding z-score of 2.59.

CCCCGGAGGACAGAAGGTCAGAGCTGTCCGCTTT had a PBM binding z-score of 0.723.

Sequence CAAACTAGGTCACCGTAAGGTCAAAGTCCGCATG displayed a PBM binding z-score of 6.28.

CCTTACGGGTCTCTCCAGGTTATAGCATCGGAGT: the PBM binding z-score was 0.117.

Sequence ATCGAATGGTCGAGGTGAGTATAGAGAAAGGGAA showed a PBM binding z-score of -0.226.
